Assay results from ChEMBL document CHEMBL1157539, “Thousands of chemical starting points for antimalarial lead identification” (Nature, 2010).

Columns and labels:
Format in all cases: functional
[1] = tested on: Plasmodium falciparum; test: GSK_TCMDC: Inhibition of Plasmodium falciparum 3D7 in whole red blood cells, using parasite LDH activity as an index of growth. Test compounds present at 2uM
[2] = tested on: Plasmodium falciparum; test: GSK_TCMDC: Inhibition of Plasmodium falciparum Dd2 in whole red blood cells, using parasite LDH activity as an index of growth. Test compounds present at 2uM
[3] = tested on: HepG2; test: GSK_TCMDC: Percent inhibition of human HepG2 cell line. Test compounds present at 10uM.

Compound	Inhibition [1] [%]	Inhibition [2] [%]	Inhibition [3] [%]
CCCCC(=O)Nc1nc2ccc([N+](=O)[O-])cc2s1	91	69	9
COc1ccccc1C1CCN(C2CCC(NC(=O)/C=C/c3cc(F)cc(F)c3)CC2)CC1 (centres undefined)	91	15	45
O=C(CCCCCNC(=O)c1ccc(O)c(-c2ccc(Cl)c(Cl)c2)c1)NCc1cccc(C(F)(F)F)c1	92	10	2
Cl.O=c1cc(NCCCNCc2scc(I)c2I)[nH]c2ccccc12	100	73	0
Cc1cc2nc(-c3ccc(C(=O)NCCCc4ccccc4)cc3)[nH]c2cc1C	91	5	7
O=[N+]([O-])c1ccccc1C=NN=c1c2c([nH]c3ccccc13)CCCC2	97	99	0
CCc1ccnc2c(N3CCCC3=O)cc(C(=O)N[C@@H](Cc3ccccc3)[C@H](O)CNC3CCOCC3)cc12.O=CO	99	98	2
Nc1nc(-c2ccc3c(Nc4ccc(F)c(Cl)c4)ccnc3c2)cs1	100	88	13
CC(C)CCNCc1ccc(OCc2cccc(C(=O)Nc3ccccc3)c2)c(I)c1.O=C(O)C(F)(F)F	100	59	25
N#Cc1c(N2CCN(c3ccc(F)cc3)CC2)nc(N)c2c(N)nc3c(c12)CC(=O)N3C1CC1	95	82	2
Cc1ccc(NC(=O)NC2CCN(CCCCCNC(=O)/C=C/c3ccc(Cl)c(Cl)c3)CC2)cc1C	100	25	36
N#Cc1cccc(CN2CCCN(Cc3ccc(C(=O)Nc4ccc(Cl)cc4)cc3)CC2)c1.O=C(O)C(F)(F)F	98	21	48
CCOc1cc(CC)ccc1C1CCN(CCN2CCC(NC(=O)c3ccc(-c4ccc(C(C)=O)cc4)cc3)CC2)CC1	100	8	25
CC(CCCCCC(=O)Nc1ccc(CC(C)NCCc2cccc(Cl)c2)cc1)NCCc1cccc(Cl)c1 (centres undefined)	91	37	99
CN1CCN(Cc2ccc(-c3ccc4c(Nc5ccc(Oc6ccccn6)cc5)ccnc4c3)o2)CC1	100	99	13
Cc1cccc2nc(-c3cccc(-c4ccc(NC(=O)CC5NC(=O)c6ccccc65)cc4)c3)[nH]c12 (centres undefined)	100	67	30
FC(F)(F)c1ccc(CNCC2CCN(Cc3ccc4c(c3)OCO4)CC2)cc1.O=C(O)C(F)(F)F	80	12	27
O=C(Nc1ccccc1)N(Cc1ccc(-c2ccc(CNC3CCCC3)cc2)cc1)C1CCN(Cc2ccccc2)CC1.O=C(O)C(F)(F)F	100	61	34
O=C(c1ccc([N+](=O)[O-])o1)N1CCC(c2cn(Cc3cccc(F)c3)c3ccccc23)CC1	97	95	1
CC(c1cccc(Nc2nccc(-c3c(-c4cccc(NC(=O)c5c(F)cccc5F)c4)nn4ccccc34)n2)c1)S(C)(=O)=O (centres undefined)	98	99	76
Cl.O=C(/C=C/c1ccc(Cl)cc1)Nc1ccc2nc(CN3CCCC3)ccc2c1	85	30	47
Cc1cccc2nc(-c3ccc(-c4ccc(CN5CCN(CCN6CCOCC6)CC5)cc4)s3)[nH]c12.O=C(O)C(F)(F)F	100	99	41
OC(CNc1ccnc(Nc2cccc(Cl)c2)n1)c1ccccc1C(F)(F)F (centres undefined)	95	36	40
COc1ccc(C(=O)C2CC2CN(C)CC(O)c2cc(C)c(OC)cc2C)cc1.O=C(O)C(F)(F)F (centres undefined)	90	77	8
COc1c(I)cc(Cc2cnc(N)nc2N)cc1I	91	0	5
Br.NCC(=O)NC12CC3CC(CC(C3)C1)C2	87	0	15
CC(=O)Nc1nc(C(=O)Nc2cccc(-c3ccc4c(cnn4CC4CC4)c3)c2)cs1	95	67	16
Cc1cc(-c2cccc3c(C(=O)N4CCc5cc6nccc(N7CCCN(C)CC7)c6cc54)cccc23)cc(C)n1.Cl	100	100	17
